{"source": "ChEMBL document CHEMBL3988442", "about": "“University of Dundee, Small-Polar-MMV Screening Library” (2021)", "note": "The campaign covered roughly 48,000 compounds. About 13,000 (27%) showed an effect of 50% or more. The list shows a part of the results.", "data": [{"tested_on": "Wolbachia pipientis", "test": "Anti-Wolbachia Cell-Based Screen", "type": "functional", "set-up": "scale not given: in the data most compounds retested in dose-response had high values", "conditions": "5 µM", "units": {"Percent Effect": "%"}, "values": [{"smiles": "CCOCCN1CCN(Cc2nc(C)no2)CC1CC", "note": "(stereo not given)", "Percent Effect": -13.77}, {"smiles": "COc1ccc(-c2cnc3n2CCNC32CCN(S(C)(=O)=O)CC2)cc1", "Percent Effect": -5.963}, {"smiles": "CNC(=O)C1Cn2ccnc2C2(CCN(Cc3csc(C)n3)CC2)O1", "note": "(stereo not given)", "Percent Effect": 2.029}, {"smiles": "COc1ccc(S(=O)(=O)NCCCc2nnc3nc(C)cc(C)n23)cc1", "Percent Effect": 128.4}, {"smiles": "Cc1cnc(N2CC[C@@H]3O[C@@H](COCc4ccccn4)CC[C@@H]32)nc1.O=C(O)C(F)(F)F.O=C(O)C(F)(F)F", "Percent Effect": 7.451}, {"smiles": "Cc1ccc(CC(=O)N2CCCCC2c2nc(C)cs2)cn1", "note": "(stereo not given)", "Percent Effect": 2.602}, {"smiles": "O=C(c1ccc(Cl)s1)N1CCCn2nc(CN3CC[C@H](F)C3)cc2C1", "Percent Effect": 0.8139}, {"smiles": "CNS(=O)(=O)Cc1ccc(CNC(=O)Nc2cn[nH]c2)cc1", "Percent Effect": -4.432}, {"smiles": "CN(C)S(=O)(=O)N1C[C@@H](OCc2ccccn2)[C@H]2OCCC[C@H]21", "Percent Effect": -8.506}, {"smiles": "CCN(CC)C(=O)CCNc1cncc(-n2nc(C)cc2C)n1", "Percent Effect": -4.875}, {"smiles": "O=C(NCCC(O)c1ccoc1)Nc1cccs1", "note": "(stereo not given)", "Percent Effect": 118.3}, {"smiles": "CC(C)c1ncc2c(n1)CN(Cc1cccc(C#N)c1)CC2", "Percent Effect": -1.681}, {"smiles": "CCOc1ncccc1CNC(=O)c1csc(Br)c1", "Percent Effect": -22.46}, {"smiles": "Cc1[nH]ncc1CCCNC(=O)Nc1ccc(S(C)(=O)=O)nc1", "Percent Effect": 0.4286}, {"smiles": "CCc1ccc(CN(C)C(=O)C2CC(=O)N(c3cccc(O)c3)C2)nc1", "note": "(stereo not given)", "Percent Effect": -3.145}, {"smiles": "CCOCCCNC(=O)c1cccn1Cc1cccnc1", "Percent Effect": -15.39}, {"smiles": "O=C(c1ccccn1)N1CCCC(c2nccn2Cc2ccncc2)C1", "note": "(stereo not given)", "Percent Effect": -10.11}, {"smiles": "CCn1cnnc1CNC(=O)N(C)Cc1cccc(OC(F)F)c1", "Percent Effect": 110.2}, {"smiles": "CCc1ncnc(N(C)CC2CCCCO2)c1F", "note": "(stereo not given)", "Percent Effect": 6.222}, {"smiles": "COc1cc(C)nc(N2CCN(C(=O)c3cc(Cl)c[nH]3)CC2)n1", "Percent Effect": 7.277}, {"smiles": "COCCC(=O)N1CCC2(COCc3cnc(-c4cccnc4)nc32)C1", "note": "(stereo not given)", "Percent Effect": 82.83}, {"smiles": "Cc1nc(C2CCCN2C(=O)CCn2cncn2)no1", "note": "(stereo not given)", "Percent Effect": 102.5}, {"smiles": "O=C(NCc1cccs1)[C@H]1CO[C@H]2CCN(C3CCCC3)C[C@H]2C1.O=C(O)C(F)(F)F", "Percent Effect": 106.7}, {"smiles": "CS(=O)(=O)N1CCOC2(CCCC2)C1", "Percent Effect": -2.404}, {"smiles": "Cc1nc(C)n(CC2CCCN2c2ncnc3c2CCC3)n1", "note": "(stereo not given)", "Percent Effect": -5.699}, {"smiles": "CCc1cc(CN2CCC(CCC(=O)Nc3ccccc3Cl)CC2)on1", "Percent Effect": 3.381}, {"smiles": "N[C@@H]1CCN(Cc2ccc(-c3nc(-c4cccnc4)cc(=O)[nH]3)cc2)C1", "Percent Effect": 4.047}, {"smiles": "O=C(CN1CCOC1=O)N1CCC2(CCc3ccccc32)CC1", "Percent Effect": -4.229}, {"smiles": "Cn1c2ccccc2c2ncn(CCCN3CCOCC3)c(=O)c21", "Percent Effect": 106.3}, {"smiles": "Cc1cc(C)n(CCN2CCOC(CNc3cccnn3)C2)n1", "note": "(stereo not given)", "Percent Effect": 103.1}, {"smiles": "CC(=O)NCCNC(=O)c1sc(-c2ccc(C)cc2C)nc1C", "Percent Effect": -3.584}, {"smiles": "CCN1CCc2nc(N3CCOCC3)nc(NC(C)C)c2C1", "Percent Effect": -4.113}, {"smiles": "Cc1nccc(-c2ccccc2)c1C(=O)N1CCC2(CC(=O)NC2=O)C1", "note": "(stereo not given)", "Percent Effect": -6.27}, {"smiles": "COCc1noc(-c2ccc(N3CCC[C@H]3CO)nc2)n1", "Percent Effect": 11.1}, {"smiles": "CN1CCN(C[C@@H]2OC[C@H]3CN(CCc4ccccc4)CC[C@H]32)CC1.O=C(O)C(F)(F)F.O=C(O)C(F)(F)F.O=C(O)C(F)(F)F", "Percent Effect": 108.2}, {"smiles": "Cc1ccc(C(NC(=O)CCNC(=O)c2ccoc2)C(F)(F)F)cc1", "note": "(stereo not given)", "Percent Effect": 20.44}, {"smiles": "CC1CN(C)CCN1C(=O)c1cccn1Cc1cccs1", "note": "(stereo not given)", "Percent Effect": -1.596}, {"smiles": "Cc1nccn1-c1ccc(NC(=O)C2CCCN2CC2CC2)cc1", "note": "(stereo not given)", "Percent Effect": 11.95}, {"smiles": "O=C(O)C(c1ccc2c(c1)OCCO2)N1CCSCC1", "note": "(stereo not given)", "Percent Effect": 3.219}, {"smiles": "CN1CCCN(C(=O)c2cnsn2)c2cc(F)ccc21", "Percent Effect": 119.4}, {"smiles": "CCc1oc(C(=O)OC)cc1Cn1cccc(C(F)(F)F)c1=O", "Percent Effect": 2.78}, {"smiles": "Cc1cnccc1-c1cnn(CCNC(=O)c2ccccn2)c1C1CC1.Cl", "Percent Effect": 221.9}, {"smiles": "CCSCCC(=O)Nc1ncn(Cc2cccnc2)n1", "Percent Effect": -3.764}, {"smiles": "CCCc1nnc(SCC(=O)Nc2cc(C(C)(C)C)nn2C)[nH]1", "Percent Effect": 5.759}, {"smiles": "CCc1ccsc1CNC(=O)CNC(=O)C(C)(C)C", "Percent Effect": -1.133}, {"smiles": "COCCNC(=O)[C@@H]1C[C@@H]2CCN(c3ncccn3)C[C@H]2O1.O=C(O)C(F)(F)F", "Percent Effect": 90.69}, {"smiles": "CCc1nc(CN(C)CC2CCN(CCO)CC2)no1", "Percent Effect": -13.45}, {"smiles": "CN1CCN(Cc2cn3c(n2)CN(C2CCOCC2)CC3)CC1.O=C(O)C(F)(F)F.O=C(O)C(F)(F)F.O=C(O)C(F)(F)F", "Percent Effect": 107}, {"smiles": "Cn1cccc1C(=O)NCc1cnc2n1CCN(CC1CCOCC1)C2.O=C(O)C(F)(F)F", "Percent Effect": 19.82}, {"smiles": "O=C1CCNc2cc3c(cc2CN1CC1CC1)OCO3", "Percent Effect": 89.98}, {"smiles": "Cc1cc2ccccc2n1CCC(=O)N1CCCCC1CCO", "note": "(stereo not given)", "Percent Effect": -1.29}, {"smiles": "COC(=O)CCNC(=O)c1c[nH]cc1-c1cccc(OC)c1", "Percent Effect": 3.352}, {"smiles": "Cc1ncsc1CN1C[C@@H]2COC[C@]2(C(=O)NC2CC(F)(F)C2)C1.O=C(O)C(F)(F)F", "Percent Effect": 20.27}, {"smiles": "CCS(=O)(=O)N1C[C@H]2CN(Cc3cccc(F)c3)C(=O)[C@H]2C1", "Percent Effect": 106.4}, {"smiles": "O=C(c1ncc[nH]1)N1CCC(Cn2cc(-c3cccc(Cl)c3)nn2)CC1", "Percent Effect": -5.477}, {"smiles": "COc1ccccc1C(C)NC(=O)N1CCN(Cc2ccc(Br)s2)CC1", "note": "(stereo not given)", "Percent Effect": 3.107}, {"smiles": "CN(C)[C@@H]1CCN(c2ncc(F)cn2)[C@H]1Cc1ccccc1.O=C(O)C(F)(F)F.O=C(O)C(F)(F)F", "Percent Effect": 3.414}, {"smiles": "Cc1cc(C)nc(CN(C)C(=O)c2ccccc2C2CCNC2)c1", "note": "(stereo not given)", "Percent Effect": -11.76}, {"smiles": "CNC(=O)CN1CCC(NC(=O)Cn2cc(C)c3ccccc32)CC1", "Percent Effect": -8.28}, {"smiles": "COCC(=O)NCC1Cn2nnc(-c3ccoc3)c2CO1", "note": "(stereo not given)", "Percent Effect": -10}, {"smiles": "Cc1cc(S(=O)(=O)NCC[S+](C)[O-])c(F)cc1F", "note": "(stereo not given)", "Percent Effect": 90.6}, {"smiles": "CC(C)NC(=O)N1CCN(CC2CC2)c2ncccc2C1.O=C(O)C(F)(F)F", "Percent Effect": -7.83}, {"smiles": "Cc1nc2ccccc2nc1CN1CCCCC1Cn1cccn1", "note": "(stereo not given)", "Percent Effect": -6.205}, {"smiles": "O=C(C1CC1)N1CC[C@@H]2[C@H](CC1)N(Cc1cccnc1)CCS2(=O)=O.O=C(O)C(F)(F)F.O=C(O)C(F)(F)F", "Percent Effect": 101.3}, {"smiles": "CCCOC(C)Cn1ccc2[nH]c(=O)c(C#N)cc2c1=O", "note": "(stereo not given)", "Percent Effect": -62.19}, {"smiles": "COc1ccc(Cl)cc1C(C(=O)O)N(C)Cc1ccon1", "note": "(stereo not given)", "Percent Effect": -2.698}, {"smiles": "CN(Cc1noc(C2CC2)n1)CC1CCN(CCO)CC1", "Percent Effect": 15.04}, {"smiles": "O=C(NC1CC1)c1cc(C2CC2)nc2onc(C3CCNCC3)c12", "Percent Effect": 97.57}, {"smiles": "Cc1cc(N[C@H](CO)COCc2ccccc2)n2nc(C)cc2n1", "Percent Effect": 2.305}, {"smiles": "CC(=O)N1CCC2(CCN(CC3CCOC3)C2)CC1", "note": "(stereo not given)", "Percent Effect": 104}]}]}
